Potency data for 21 molecules are collected here from PubChem BioAssay (Tox21).

A short description of assay [1]: qHTS assay for small molecule agonists of the p53 signaling pathway (AID 651631; calls by dose curve; note: nearly all actives have a fitted effect of over 15% in size; note: potency is the fitted concentration of half-maximal effect). In a few lines:
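Read-out is beta-lactamase FRET fluorescence measured 2 h after substrate addition at room temperature, in HCT-116 cells with a p53 response element-driven reporter exposed to compounds for 16 h at 37 °C.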
A general note: In qHTS, concentration-response curves come from the screen itself.

Assay [2] in a line: qHTS assay for small molecules that induce genotoxicity in human embryonic kidney cells expressing luciferase-tagged ATAD5 (AID 651632). Note: nearly all actives have a fitted effect of over 15% in size. In a few lines:
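Luminescent reporter readout, HEK293T ATAD5-luc line: 16 hr drug exposure (37C, 5% CO2) followed by Amplite, 30 min RT.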

Assay [3] can be described thus: qHTS assay for small molecule agonists of the p53 signaling pathway - cell viability (AID 651633; calls by dose curve;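 note: p53RE-bla HCT reporter cells with a stable beta-lactamase p53 reporter; series mostly up to about 83 µM; nearly all actives have a fitted effect of over 30% in size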). In a few lines: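 Viability counter-read: CellTiter-Glo luminescence (30 min, room temperature) in the same p53RE-bla plates. These plates had been exposed to compounds for 16 h at 37 C.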
Assay [4] can be described thus: qHTS assay for small molecules that induce genotoxicity in human embryonic kidney cells expressing luciferase-tagged ATAD5 - cell viability (AID 651634; calls by dose curve; note: nearly all actives have a fitted effect of over 25% in size). In a few lines:
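Viability read: CellTiter-Fluor fluorescence, 30 min at 37C. Cells: HEK293T, luciferase-tagged ATAD5. Exposure: 15.5 hr, 37C, 5% CO2, compound or DMSO vehicle.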

A short description of assay [5]: qHTS assay for small molecule disruptors of the mitochondrial membrane potential - cell viability (AID 720634; calls by dose curve;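 note: human HepG2 liver cancer cells; series mostly up to about 83 µM; nearly all actives have a fitted effect of over 20% in size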). In a few lines: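 HepG2, 1 hr compound, 37 C. ATP luminescence via CellTiter-Glo, 30 min RT, same well as m-MPI.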
The nature of assay [6]: qHTS assay to test for compound auto fluorescence at 590 nm (red) in HepG2 cells (AID 720674). In a few lines: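 1 hr compound incubation on HepG2 cells, 37 C, 5% CO2; plate read ex 540 nm / em 590 nm; intensities reported as Rose Bengal sodium equivalents.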
A short description of assay [7]: qHTS assay to test for compound auto fluorescence at 535 nm (green) in HepG2 cells (AID 720675).
Assay [8] can be described thus: qHTS assay to test for compound auto fluorescence at 460 nm (blue) in HEK293 cells (AID 720678). In a few lines:
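HEK293 cells (2,000/well, medium with 10% dialyzed FBS) attached 4-5 hr, then exposed to compound overnight at 37C, 5% CO2. Blue fluorescence read at 405/460 nm, with triamterene as reference fluorophore.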

The nature of assay [9]: qHTS assay to test for compound auto fluorescence at 590 nm (red) in HEK293 cells (AID 720679). In a few lines:
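HEK293 cells (2,000/well, 10% dialyzed FBS) attached 4-5 hr, then dosed with compound or DMSO and incubated overnight at 37C, 5% CO2. Red fluorescence read at 540/590 nm, Rose Bengal sodium as reference fluorophore.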

Records with an inconclusive call do not appear. Activity calls are given as the source filed them. Unless noted, calls come from the whole dose curve; as a rule, active = well fitted curve in the direction sought with a large enough effect in the repeat runs; inconclusive = weak or mixed curves; inactive = no such curve, though single readings can be large; an effect the other way counts as inactive or inconclusive.

For the molecule `CC1(O)CCC(C(C)(C)O)CC1` (centres undefined), the Potency entry in assay [1], in [2], in assay [3], in [4], in assay [5] and in [6] was “inactive” each time. The Potency entry in assay [7], in assay [8] and in assay [9] was “inactive” in each case.

Consider `CC(C)C[C@H](NC(=O)[C@@H](Cc1c[nH]c2ccccc12)NC(=O)[C@H](Cc1ccc(O)cc1)NC(=O)[C@H](CO)NC(=O)[C@H](Cc1c[nH]c2ccccc12)NC(=O)[C@H](Cc1cnc[nH]1)NC(=O)[C@@H]1CCC(=O)N1)C(=O)N[C@@H](CCCN=C(N)N)C(=O)N1CCC[C@@H]1C(=O)NCC(N)=O`, for which the Potency entry in assay [1], in assay [2], in [3], in [4], in assay [5] and in assay [6] was “inactive” each time. Besides, the Potency entry in assay [7], in [8] and in assay [9] was “inactive” throughout.

As for `CN(C)C=Nc1c(I)cc(I)c(CCC(=O)O)c1I`, the Potency result in assay [1], in [2], in [3], in assay [4], in assay [5] and in assay [6] was “inactive” in each case. The Potency entry in assay [7], in assay [8] and in assay [9] was “inactive” in each case.

Consider `CCc1ccc(S(=O)(=O)O)cc1`, for which the Potency entry in assay [1], in assay [2], in assay [3], in assay [4], in assay [5] and in [6] was “inactive” throughout. Also, the Potency entry in assay [7], in assay [8] and in assay [9] was “inactive” throughout.

Turning to `NCCCC[C@H](N)C(=O)O`, the Potency entry in [1], in assay [2], in assay [3], in assay [4], in assay [5] and in assay [6] was “inactive” in each case. Besides, the Potency result in assay [7], in assay [8] and in assay [9] was “inactive” each time.

Turning to `C=C1c2c(Cl)ccc(O)c2C(O)=C2C(=O)[C@]3(O)C(O)=C(C(N)=O)C(=O)[C@@H](N(C)C)[C@@H]3[C@@H](O)[C@H]12`, the Potency result in assay [1], in assay [2], in assay [3], in assay [4], in assay [5] and in [6] was “inactive” in each case. The Potency result in assay [7], in assay [8] and in assay [9] was “inactive” throughout.

Consider `CCCC(=O)N1CCCN(c2nc(N)c3cc(OC)c(OC)cc3n2)CC1`, for which the Potency entry in assay [1], in [2], in assay [3], in [4], in assay [5] and in assay [6] was “inactive” each time. Further, the Potency entry in [7], in assay [8] and in assay [9] was “inactive” in each case.

Turning to `CC[C@H](CC[C@@H](C)[C@H]1CC[C@H]2[C@@H]3CC=C4C[C@@H](O)CC[C@]4(C)[C@H]3CC[C@]12C)C(C)C`, the Potency result in assay [1], in assay [2], in assay [3], in [4], in [5] and in [6] was “inactive” in each case. Further, the Potency entry in assay [7], in assay [8] and in assay [9] was “inactive” throughout.

As to `NCCCNCCCCNC(=O)C(O)NC(=O)CCCCCCN=C(N)N` (centres undefined), the Potency result in [1], in [2], in [3], in assay [4], in [5] and in [6] was “inactive” in each case. For the same molecule, the Potency entry in assay [7], in assay [8] and in [9] was “inactive” throughout.

`Cc1cccc(C)c1N(CCCc1cccnc1)C(=O)C(C)N` (centres undefined): the Potency entry in [1], in assay [2], in assay [3], in [4], in [5] and in assay [6] was “inactive” throughout. For the same molecule, the Potency result in assay [7], in assay [8] and in [9] was “inactive” throughout.

Turning to `COc1cc2c(cc1OC)CC(=O)N(CCCN(C)C[C@H]1Cc3cc(OC)c(OC)cc31)CC2`, the Potency result in [1], in assay [2], in assay [3], in [4], in assay [5] and in assay [6] was “inactive” throughout. Also, the Potency result in assay [7], in assay [8] and in [9] was “inactive” throughout.

Take `N#Cc1ccc2c(c1)N(CCCN1CCC(O)CC1)c1ccccc1S2`: the Potency in assay [1] was 26.6 µM (active). The Potency entry in assay [2], in assay [3], in [4], in assay [5], in [6] and in assay [7] was “inactive” each time. In addition, the Potency result in assay [8] and in assay [9] was “inactive” throughout.

Consider `CC(C)[C@H](N)C(=O)OCC(CO)OCn1cnc2c(=O)[nH]c(N)nc21` (some centres undefined), for which the Potency entry in [1], in assay [2], in assay [3], in assay [4], in assay [5] and in [6] was “inactive” throughout. Further, the Potency result in [7], in [8] and in [9] was “inactive” throughout.

In the case of `COc1ccc(-c2noc(CC(=O)O)c2-c2ccc(OC)cc2)cc1`, the Potency entry in assay [1], in [2], in [3], in assay [4], in [5] and in [6] was “inactive” in each case. Further, the Potency entry in assay [7], in assay [8] and in assay [9] was “inactive” throughout.

With `CCCC(=O)O[C@]1(C(=O)COC(C)=O)CC[C@H]2[C@@H]3C[C@H](F)C4=CC(=O)C=C[C@]4(C)[C@@]3(F)[C@@H](O)C[C@@]21C`, the Potency result in assay [1], in assay [2], in [3], in [4], in assay [5] and in [6] was “inactive” in each case. Also, the Potency result in assay [7], in assay [8] and in assay [9] was “inactive” each time.

Turning to `CO[C@H]1C[C@H](O[C@H]2[C@H](C)[C@@H](O[C@@H]3O[C@H](C)C[C@H](N(C)C)[C@H]3OC(C)=O)[C@@H](C)C[C@]3(CO3)C(=O)[C@H](C)[C@@H](OC(C)=O)[C@@H](C)[C@@H](C)OC(=O)[C@@H]2C)O[C@@H](C)[C@@H]1OC(C)=O`, the Potency result in [1], in assay [2], in assay [3], in assay [4], in [5] and in assay [6] was “inactive” in each case. Moreover, the Potency result in assay [7], in assay [8] and in assay [9] was “inactive” throughout.

In the case of `CCN(CC)CCOC(=O)c1cccnc1`, the Potency result in assay [1], in assay [2], in assay [3], in [4], in assay [5] and in assay [6] was “inactive” each time. For the same molecule, the Potency entry in assay [7], in [8] and in [9] was “inactive” throughout.

As for `CCC(Cc1c(I)cc(I)c(O)c1I)C(=O)O` (centres undefined), the Potency result in assay [1], in [2], in assay [3], in assay [4], in assay [5] and in assay [6] was “inactive” in each case. For the same molecule, the Potency result in assay [7], in assay [8] and in assay [9] was “inactive” each time.

On to `CC(=O)N[C@@H]1C(O[C@H]2O[C@H](C(=O)O)C(O)[C@H](O)[C@H]2O)[C@H](O)[C@@H](CO)O[C@H]1O[C@@H]1C(C(=O)O)O[C@@H](O[C@H]2[C@H](O)[C@@H](CO)OC(O)[C@@H]2NC(C)=O)[C@H](O)[C@H]1O` (some centres undefined), for which the Potency result in assay [1], in [2], in assay [3], in assay [4], in assay [5] and in assay [6] was “inactive” in each case. The Potency entry in assay [7], in [8] and in assay [9] was “inactive” each time.

Take `CC(C)(C)CC(C)(C)c1cc(Cc2cc(C(C)(C)CC(C)(C)C)cc(-n3nc4ccccc4n3)c2O)c(O)c(-n2nc3ccccc3n2)c1`: the Potency result in [1], in assay [2], in [3], in [4], in assay [5] and in assay [6] was “inactive” throughout. For the same molecule, the Potency result in assay [7], in [8] and in [9] was “inactive” each time.

On to `CCCN(CC)C(CC)C(=O)Nc1c(C)cccc1C` (centres undefined), for which the Potency result in assay [1], in assay [2], in assay [3], in assay [4], in [5] and in assay [6] was “inactive” each time. Further, the Potency entry in assay [7], in [8] and in assay [9] was “inactive” in each case.
